Rows were chosen to be rich in hits. Some 4.7% of all compounds tested hit in one or more screens of this group.
S2 tox – viability counter-screen for ATXN expression inhibitors | S2 cells (HEK-293 line with an ATXN2-luciferase reporter) viability, CellTiter-Fluor protease fluorescence, 24 h | AID 651635 | Potency, µM (highest dose often 56.7 µM), most hits filed as cytotoxic | hit rate 0.49% among 400,000; note: nearly all actives have a fitted effect of over 40% in size
HepG2 viability – kills HepG2 cells in TGF-b inhibitor counter-screen | HepG2 CAGA-GFP viability, ATP luminescence, 18 h | Potency, µM (top dose mostly 46.1 µM), hits mostly cytotoxic | hit rate 0.76% among 410,000
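CellTiter-Glo luminescence gave cytotoxicity after 18 hours at 37 degrees C. The cells were HepG2 CAGA-GFP in 1% FBS DMEM, stimulated with 500 pg/mL TGF-beta after compound addition. %Activity was normalised to no-cell wells (complete cell-killing) and DMSO (no toxicity), and curves were fitted and classified.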
DRD3 agonist – D3 dopamine receptor (human) agonism. D3R DiscoveRx beta-arrestin cells, luminescence, 90 min. max activation, %. hit rate 0.58% among 410,000. AID 652048; in the data active = max activation above about 30%
Target sequence (P35462 whole entry, looked up): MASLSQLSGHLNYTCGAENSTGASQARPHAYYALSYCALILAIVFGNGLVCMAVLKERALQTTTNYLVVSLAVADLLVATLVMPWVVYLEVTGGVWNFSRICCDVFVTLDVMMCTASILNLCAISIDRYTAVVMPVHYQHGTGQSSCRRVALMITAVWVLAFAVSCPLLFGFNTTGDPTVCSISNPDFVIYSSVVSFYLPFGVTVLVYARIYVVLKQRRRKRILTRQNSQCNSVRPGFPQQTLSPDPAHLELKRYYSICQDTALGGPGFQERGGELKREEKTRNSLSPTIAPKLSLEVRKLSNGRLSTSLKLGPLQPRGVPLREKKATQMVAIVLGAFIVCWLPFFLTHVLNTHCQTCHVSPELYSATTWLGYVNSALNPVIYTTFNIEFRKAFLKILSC
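Agonist-mode cell screen: cells plated at 1500/well and incubated overnight at 37 °C, then exposed to library compounds for 90 min at 37 °C. Detection reagent was added for 30–60 min at room temperature, and luminescence was read.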
ATXN2 expr inh – reduces ATXN2 reporter expression in HEK-293 cells; HEK-293 ATXN2-luciferase reporter, luminescence, 24 h; Potency, µM (doses to about 57 µM), hits mostly inhibitors; hit rate 0.72% among 360,000; AID 1745845; note: nearly all actives have a fitted effect of over 55% in size
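qHTS (up to 57 uM final) was run with 24 h compound exposure of reporter cells at 37 °C. Each well was multiplexed: SteadyGlo luminescence measured ATXN2-luciferase expression after a fluorogenic Gly-Phe-AFC viability readout (25 uM final).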
TGFb inhibitor – TGF-b pathway inhibition. HepG2 CAGA-GFP TGF-b/SMAD3 reporter, GFP fluorescence, 18 h; TGF-beta stimulated, 500 pg/mL final. Potency, µM (doses to about 46.1 µM), hits mostly inhibitors. hit rate 1.2% among 410,000. AID 588855; note: nearly all actives have a fitted effect of over 65% in size
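Inhibition was scored as loss of TGF-beta-induced (500 pg/mL final, 18 hours, 37 degrees C) GFP in HEPG2 cells carrying a CAGA-GFP reporter, in DMEM with 1% FBS. Well GFP was summed per cell; Activity was normalised to unstimulated and stimulated DMSO wells, then concentration-response fitting.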
D3 antag – antagonists of human D3 dopamine receptor; P35462; D3R cells, DiscoveRx beta-arrestin luminescence, antagonist mode; hits give low values; max response, negative = inhibition, %; hit rate 2.5% among 360,000; in the data active = max response below about -50%; inconclusive = no clear call, values can overlap the other calls
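Cells plated overnight at 1500 cells/well, then exposed to library compounds with dopamine controls for 90 minutes at 37 degrees C. DiscoveRx reagent added for 30–60 minutes at room temperature; luminescence read, quantitative HTS format.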
Numbers stand for hits; - = inactive; ? = inconclusive; . = no result shown. Unless noted, calls come from the whole dose curve; as a rule, active = well fitted curve in the direction sought with a large enough effect; inconclusive = small, poorly fitted or top-dose-only effect, or another doubt; inactive = no such curve, though single readings can be large; an effect the other way counts as inactive or inconclusive.

SMILES	S2 tox	HepG2 viability	DRD3 agonist	ATXN2 expr inh	TGFb inhibitor	D3 antag
COc1ccc(C)cc1NC(=O)COC(=O)c1c(C)nn(-c2ccccc2)c1C	?	-	-	22µM	-	-
CCN1CCN(c2ccc(NC(=O)c3ccc([N+](=O)[O-])o3)cc2Cl)CC1	?	-	-	-	?	-72
Cc1ccc(NC(=O)c2ccc(CN3CCc4ccccc4C3)cc2)cc1	-	-	-	-	?	-85
COc1cc(=O)n2c(c1C(=O)NC(C)c1ccco1)CCN(C(=O)c1cc(C)cc(C)c1)CC2 (stereo unspecified)	-	.	.	.	.	.
Cc1cccc(NC(=O)CSc2nc(=O)n(Cc3cccnc3)c3c2CCC3)c1	-	-	-	-	18µM	.
O=C(CCc1ccccc1)c1ccc2c(c1)OCCCO2	-	-	-	-	?	-
COc1ccc(S(=O)(=O)N2CCC(C(=O)NCc3ccncc3)CC2)cc1Cl	-	-	-	-	-	-
CCC(C)NC(=O)C1CCN(S(=O)(=O)c2ccc3c(c2)CC(C)N3C(C)=O)CC1 (stereo unspecified)	-	-	-	-	-	-
COC(=O)c1[nH]c2cccc(OC)c2c1NC(=O)CCN1CCC(C)CC1	-	-	-	-	-	-77.1
CCN1CCN(Cc2ccc(NC(=O)c3cc(NC(=O)c4ccc5n[nH]nc5c4)cc(OC)c3)cc2C(F)(F)F)CC1	-	-	-	-	?	-
N#C/C(=C\c1ccc([N+](=O)[O-])o1)c1nc2ccccc2[nH]1	-	-	45	13µM	?	-
O=C(C1CCCN(S(=O)(=O)c2cccs2)C1)N1CCN(c2ccccc2F)CC1 (stereo unspecified)	-	-	-	-	?	.
Cc1ccc(Oc2ccc(C(F)(F)F)cc2[N+](=O)[O-])c([N+](=O)[O-])n1	?	22µM	-	-	-	-
O=C(N/N=C/c1cc([N+](=O)[O-])ccc1O)C1CCCCC1	-	-	-	?	-	-88
CC(C)C(=O)NCC1CCC2(CCN(Cc3ccc(-c4cccc(Cl)c4)o3)CC2)O1 (stereo unspecified)	-	.	.	.	.	.
O=[N+]([O-])c1ccc(Nc2nc(NCCN3CCOCC3)nc(Nc3ccc(I)cc3)n2)cc1	.	-	.	.	-	.
O=C(Nc1ccccc1F)c1ccc(CN2CCc3ccccc3C2)cc1	-	-	-	-	?	-
CCc1ccc(NC(=O)CN2C(=O)C(=O)c3ccccc32)cc1	-	-	-	-	?	.
O=C(c1ccc(NC2=NC3CS(=O)(=O)CC3S2)cc1)N1CCN(c2ccccc2F)CC1 (stereo unspecified)	-	-	-	-	-	-61
CCn1nc(C)cc1C(=O)Sc1cccc(Br)c1	-	20µM	-	-	?	-
O=C(c1ccco1)N1CCN(Cc2cccc(F)c2)CC1	-	-	36	-	-	-
COc1ccc(C(=O)NCCN2Cc3cc(C)ccc3OC(C)C2)c(OC)n1 (stereo unspecified)	-	.	.	.	.	.
OC[C@H](Cc1ccccc1)Nc1nc(Oc2ccc3c(c2)CCC3)nc2c1ncn2Cc1ccc(-c2ccccc2)cc1	.	.	.	-	.	.
c1ccc(-c2sc3ccccc3c2-c2ccc(OCCN3CCCCC3)cc2)cc1	-	-	-	-	-	-
Cc1c(C(=O)OCCN2CCCCC2)oc2ccccc12	-	-	-	-	-	-61.2
c1ccc(CNCCC(Cc2ccccc2)c2ccco2)cc1 (stereo unspecified)	-	-	-	-	20µM	-
Nc1nc(N2CCN(C/C=C/c3ccccc3)CC2)nc2ccccc12	?	-	-	-	-	-63.9
O=C(CN1c2ccc(Br)cc2-c2ccccc2S1(=O)=O)N1CCCCC1	?	-	-	-	-	.
CC(=O)[C@@]1(O)Cc2c(O)c3c(c(O)c2[C@H](O[C@H]2C[C@H](N)[C@H](O)[C@H](C)O2)C1)C(=O)c1ccccc1C3=O	?	-	.	-	-	.

Assay outcomes (PubChem)
